Among the data in the supplement of paper PMC6555819 are PBM binding z-score values, retold here.

What all share (assay): PBM binding z-score (relative to random genomic background probes); higher = stronger binding; sequences stand for … in GC…GCGATTGACAGCGTAGAATGAAGG
Test [1] relates to FXR:RXRa (NR concentration 270 nM, RXRa partner concentration 90 nM). In a few lines: (§1)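 Scanned fluorescence from custom Agilent 4×180K protein-binding microarrays was regression-normalized. Binding z-scores use random background probes as reference. Ligand-free nuclear receptor dimers were incubated on the arrays for 1 h and detected with antibodies against each partner (one per run).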

Test [2] relates to LXRa:RXRa (NR concentration 270 nM, RXRa partner concentration 90 nM). A digest of the protocol: as §1
The subject of test [3] is LXRa homodimer (NR concentration 270 nM). A digest of the protocol:
as §1

In test [4] the test system is LXRb:RXRa (NR concentration 270 nM, RXRa partner concentration 90 nM). In a few lines:
as §1

Test [5] has as its system LXRb homodimer (NR concentration 270 nM). In a few lines: as §1
Test [6] deals with PPARa:RXRa (NR concentration 270 nM, RXRa partner concentration 90 nM). A digest of the protocol:
as §1

In test [7] the test system is PPARg:RXRa (NR concentration 180 nM, RXRa partner concentration 90 nM). A digest of the protocol: as §1
In test [8] the test system is PPARg:RXRa 270nM:90nM, anti-RXR (NR concentration 270 nM, RXRa partner concentration 90 nM). In a few lines: as §1
For test [9], the system named is PPARg:RXRa 30nM:10nM, anti-RXR (NR concentration 30 nM, RXRa partner concentration 10 nM). In a few lines: as §1
Test [10] relates to PPARg:RXRa 90nM:30nM, anti-RXR (NR concentration 90 nM, RXRa partner concentration 30 nM). In a few lines: as §1

Turning to CCGACTGCGGCAGAAAGGTTACCATACCATCCGG, the PBM binding z-score is 0.417 in [1]; 0.665 in test [2]; -0.0134 in test [3]; 1.08 in test [4]; -0.692 in test [5]; 1.85 in [6]. For the same sequence, the PBM binding z-score in [7] turned out to be 1.33; in test [8] it was 2.53; in [9], 0.645; in test [10], 2.19.

In the case of CGTCCTAGGTCAGCAGGTCAGTGAAAGCGACGTG, the PBM binding z-score in test [1] is 2.92; in [2], 2.04; in [3], 0.0283; in test [4] it was 1.6; in test [5] it was -0.603; in test [6] it was 3.23. Moreover, the PBM binding z-score in test [7] stood at 2.32; in test [8], 3.21; in test [9], 0.151; in test [10] it was 1.87.

Consider ATATCTAGGTTATCGGGTCATTCAGTTTGCGCAT, for which the PBM binding z-score is 3.27 in [1]; 3.47 in test [2]; 2.2 in test [3]; 3.33 in test [4]; 1.83 in test [5]; 4.98 in [6]. The PBM binding z-score in [7] worked out at 6.91; in test [8], 6.17; in test [9], 4.2; in test [10], 6.24.

On to CCTAGTTGGTCAACGTCACACACGCTATAGGTAC, for which the PBM binding z-score turned out to be 0.458 in [1]; 0.525 in test [2]; 0.431 in [3]; 0.877 in [4]; 0.581 in test [5]; 0.58 in [6]. Moreover, the PBM binding z-score in test [7] is 1.25; in test [8] it was 0.719; in test [9], 0.299; in test [10], 0.407.

Consider ATCTCTCGGTAAGACTCAGTTCAGTGAAGAACGC, for which the PBM binding z-score in [1] was 0.549; in test [2], 0.674; in test [3], 0.845; in test [4] it was 0.602; in test [5], 1.47; in test [6] it was 0.3. Also, the PBM binding z-score in [7] was -0.175; in test [8] it was 0.19; in test [9], 0.114; in test [10], 0.251.

As for CATACAGGGTCAGCTAGGCCAGAGTCGGGACGGC, the PBM binding z-score in [1] is 4.49; in test [2], 3.06; in test [3], -0.0518; in test [4], 1.97; in test [5], 0.537; in test [6] it was 4.21. Further, the PBM binding z-score amounted to 3.11 in test [7], 3.03 in [8], 0.551 in [9] and 1.92 in [10].

Consider TCTATTAGTTGAAAGGCAACCGACGAGTCCGTTT, for which the PBM binding z-score in test [1] is 0.518; in test [2], 0.929; in [3], 0.254; in test [4], 0.901; in test [5] it was 0.728; in test [6] it was 1.12. In addition, the PBM binding z-score came out at 0.475 in [7], 2.96 in test [8], 4.06 in [9] and 3.42 in test [10].

With TTACCAAGGTGAGGGTCGTTGATCCCTCTGTAGA, the PBM binding z-score in test [1] is 1.32; in test [2], 0.898; in [3], -0.621; in [4] it was 0.915; in test [5] it was -0.774; in test [6] it was 1.88. In addition, the PBM binding z-score amounted to 0.82 in test [7], 2.03 in test [8], 0.53 in test [9] and 1.46 in [10].

On to CCTATTAGTTGACCATAAGGGCAACTGAAGCTCG, for which the PBM binding z-score in test [1] was found to be 1.03; in test [2], 0.424; in test [3], 0.44; in test [4] it was 0.496; in test [5], 0.545; in test [6] it was 0.479. Also, the PBM binding z-score was 0.379 in test [7], 0.673 in test [8], 0.177 in test [9] and 0.597 in test [10].

In the case of CCTTACGGGTCACTGACAGATTATAGCATTTGGA, the PBM binding z-score in [1] is 5.42; in test [2], 3.4; in test [3], 0.418; in test [4] it was 3.31; in test [5], 0.248; in test [6] it was 5.28. Further, the PBM binding z-score came to 4.31 in test [7], 4.42 in [8], 1.59 in test [9] and 3.46 in [10].

Take TCTGCTAGGTCAACCATGGTCAGCTAATCTGCTA: the PBM binding z-score in test [1] was 4.32; in test [2], 3.21; in test [3] it was -0.0391; in test [4], 2.21; in [5] it was 0.102; in test [6], 3.52. Moreover, the PBM binding z-score amounted to 2.98 in [7], 3.44 in [8], 2.15 in test [9] and 2.95 in [10].

Turning to CTCGAAAGGTCGTTTGAGGTGAGTATACGGATAA, the PBM binding z-score in [1] is 6.16; in test [2], 4.77; in test [3], 0.74; in test [4] it was 3.96; in test [5] it was 1.09; in test [6], 4.99. The PBM binding z-score in test [7] worked out at 2.46; in [8], 3.47; in test [9], 1.38; in test [10], 2.14.

For the sequence TTACCAAGGTGAAAGGTCGTTGGTGCACGCCTTG, the PBM binding z-score in [1] is 4.28; in test [2] it was 3.47; in test [3], 0.325; in [4], 2.87; in [5], -0.67; in test [6] it was 5.54. For the same sequence, the PBM binding z-score was 8.98 in test [7], 8.05 in test [8], 6.8 in test [9] and 8.19 in [10].
